From ChEMBL document CHEMBL3988442, “University of Dundee, Small-Polar-MMV Screening Library” (2021)
For part of these data: Results with a measured potency or affinity are listed apart.

Legend:
Parameters in all cases: scale not given: direction of the effect not stated beside the values
[1] = molecular target: Protein translocase subunit SecA (Escherichia coli (strain K12)) (UniProt P10408); assay: Assay to Identify E. coli SecA ATPase Inhibitors; format: functional; details: 30 µM
[2] = molecular target: T1, Ubiquitin-activating enzyme e1, putative (Leishmania donovani (strain BPK282A1)) (UniProt E9BSI1); assay: Leishmania donovani Ubiquitin Activating Enzyme (LdE1); format: functional; details: 30 µM
T1 sequence (whole entry): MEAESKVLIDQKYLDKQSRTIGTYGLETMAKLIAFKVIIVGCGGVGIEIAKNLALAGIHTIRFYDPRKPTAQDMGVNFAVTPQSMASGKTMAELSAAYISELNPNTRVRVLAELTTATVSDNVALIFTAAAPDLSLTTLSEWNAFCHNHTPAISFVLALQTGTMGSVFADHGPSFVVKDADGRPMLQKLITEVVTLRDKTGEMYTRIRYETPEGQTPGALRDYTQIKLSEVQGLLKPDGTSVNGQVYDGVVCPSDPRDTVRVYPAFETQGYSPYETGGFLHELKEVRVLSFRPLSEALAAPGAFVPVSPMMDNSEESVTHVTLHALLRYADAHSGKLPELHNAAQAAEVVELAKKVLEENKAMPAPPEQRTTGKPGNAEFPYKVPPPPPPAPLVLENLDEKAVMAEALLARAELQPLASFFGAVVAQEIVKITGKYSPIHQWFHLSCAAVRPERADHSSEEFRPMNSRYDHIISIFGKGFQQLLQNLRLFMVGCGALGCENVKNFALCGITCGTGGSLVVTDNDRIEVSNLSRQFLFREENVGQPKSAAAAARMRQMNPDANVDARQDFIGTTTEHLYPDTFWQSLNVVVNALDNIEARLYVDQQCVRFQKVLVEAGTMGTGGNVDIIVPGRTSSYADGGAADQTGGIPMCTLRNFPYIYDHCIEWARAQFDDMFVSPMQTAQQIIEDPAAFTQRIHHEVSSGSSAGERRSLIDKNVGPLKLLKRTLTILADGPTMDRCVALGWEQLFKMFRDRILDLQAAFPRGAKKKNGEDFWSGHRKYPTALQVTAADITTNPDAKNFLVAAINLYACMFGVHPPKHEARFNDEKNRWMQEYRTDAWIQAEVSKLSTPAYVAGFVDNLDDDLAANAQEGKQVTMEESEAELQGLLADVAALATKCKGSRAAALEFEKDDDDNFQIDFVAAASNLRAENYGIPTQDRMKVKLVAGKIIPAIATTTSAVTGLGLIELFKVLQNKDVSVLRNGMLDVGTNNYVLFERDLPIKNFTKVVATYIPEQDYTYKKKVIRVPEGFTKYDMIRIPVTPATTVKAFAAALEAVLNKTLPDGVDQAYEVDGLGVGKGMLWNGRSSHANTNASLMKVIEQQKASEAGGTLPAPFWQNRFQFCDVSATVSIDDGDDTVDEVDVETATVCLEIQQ

[3] = molecular target: T2, Aspartate--tRNA(Asp/Asn) ligase (Mycobacterium tuberculosis (strain ATCC 25618 / H37Rv)) (UniProt P9WFW3); assay: Assay for Asp RNA synthetase-1 from Mycobacterium tuberculosis; format: functional; details: 30 µM; further: in the data most compounds retested in dose-response had high values
T2 sequence (whole entry): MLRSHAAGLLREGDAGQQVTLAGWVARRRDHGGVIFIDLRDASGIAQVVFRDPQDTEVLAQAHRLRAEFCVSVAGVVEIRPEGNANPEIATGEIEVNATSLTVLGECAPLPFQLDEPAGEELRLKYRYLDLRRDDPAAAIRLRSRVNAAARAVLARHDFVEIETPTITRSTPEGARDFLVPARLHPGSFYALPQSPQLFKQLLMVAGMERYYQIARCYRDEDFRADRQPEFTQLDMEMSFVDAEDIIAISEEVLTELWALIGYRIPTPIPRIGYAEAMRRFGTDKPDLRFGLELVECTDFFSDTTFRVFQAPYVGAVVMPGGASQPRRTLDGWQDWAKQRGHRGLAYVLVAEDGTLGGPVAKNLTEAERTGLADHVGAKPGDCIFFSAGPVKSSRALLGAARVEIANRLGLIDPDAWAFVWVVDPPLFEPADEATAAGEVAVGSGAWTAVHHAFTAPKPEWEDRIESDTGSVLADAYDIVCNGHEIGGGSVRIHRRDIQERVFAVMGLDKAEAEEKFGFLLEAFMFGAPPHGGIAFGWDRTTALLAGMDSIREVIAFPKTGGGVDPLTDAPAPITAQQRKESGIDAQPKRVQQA

[4] = molecular target: AMP-activated protein kinase, AMPK (Homo sapiens) (UniProt P54646+O43741+P54619+Q9UGJ0+Q9Y478+Q13131+Q9UGI9); assay: AMP-dependent Kinase enzyme assay. An in vitro enzyme assay that detects ADP turnover that is directly proportional to AMPK activity. This uses naive AMPK that is activated during the assay with MK-8722; format: functional; details: 30 µM
[5] = molecular target: Sialic acid-binding Ig-like lectin 9 (Homo sapiens) (UniProt Q9Y336); assay: Hs-Siglec9 ALPHAscreen SOP 20170721; details: 10 µM
Trypanosoma cruzi = assay: Trypanosoma cruzi phosphomannomutase and mannose-1-phosphate guanylyltransferase assay; format: functional; details: 10 µM
[6] = molecular target: T3, Arginase-2, mitochondrial (Homo sapiens) (UniProt P78540); assay: in vitro enzyme assay to detect the production of urea directly proportional to the activity of Arginase II; format: functional; details: 33.3 µM; further: in the data most compounds retested in dose-response had high values
T3 sequence (whole entry): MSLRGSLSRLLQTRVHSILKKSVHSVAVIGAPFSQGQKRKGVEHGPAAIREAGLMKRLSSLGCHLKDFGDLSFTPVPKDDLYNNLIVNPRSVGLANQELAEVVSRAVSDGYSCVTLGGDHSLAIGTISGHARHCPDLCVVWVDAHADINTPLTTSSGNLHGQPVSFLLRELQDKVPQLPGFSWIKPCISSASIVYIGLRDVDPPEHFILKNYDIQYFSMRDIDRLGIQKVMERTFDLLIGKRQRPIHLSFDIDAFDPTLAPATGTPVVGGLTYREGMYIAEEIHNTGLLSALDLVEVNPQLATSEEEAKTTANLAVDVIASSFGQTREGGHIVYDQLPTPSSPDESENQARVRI

[7] = molecular target: T4, Proteasome subunit beta (Trypanosoma cruzi) (UniProt O96673); assay: Trypanosoma cruzi proteasome chymotrypsin-like activity (TcProtChymo) assay.; further: in the data most compounds retested in dose-response had high values; format: functional; details: 9.37 µM
T4 sequence (whole entry): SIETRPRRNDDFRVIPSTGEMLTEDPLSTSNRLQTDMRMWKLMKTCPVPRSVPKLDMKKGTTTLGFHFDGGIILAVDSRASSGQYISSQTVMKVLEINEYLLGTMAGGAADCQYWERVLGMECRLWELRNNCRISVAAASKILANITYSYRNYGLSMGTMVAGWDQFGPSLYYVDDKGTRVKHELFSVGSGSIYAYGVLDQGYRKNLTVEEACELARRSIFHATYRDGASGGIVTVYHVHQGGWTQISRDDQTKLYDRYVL

Homo sapiens = species: Homo sapiens; assay: To identify inhibition of the IFN signalling (Jak-Stat) pathway via expression of an eGFP reporter gene under the control of an IFN-stimulated response element (ISRE) containing MxA promoter.; format: functional; details: 30 µM
[8] = molecular target: Shiga toxin 2 (Escherichia coli O157:H7) (UniProt P09385+P09386); assay: E. coli 0.157:H7 Shiga Toxin SOP - stx2 screening assay; format: functional; details: 30 µM
[9] = molecular target: T5, Tyrosyl-tRNA synthetase, putative (Trypanosoma cruzi (strain CL Brener)) (UniProt Q4DSP6); assay: Trypanosoma cruzi tyrosyl tRNA synthetase (TcYRS) _High Tyrosine SOP; format: functional; details: 30 µM; further: in the data most compounds retested in dose-response had high values
T5 sequence (whole entry): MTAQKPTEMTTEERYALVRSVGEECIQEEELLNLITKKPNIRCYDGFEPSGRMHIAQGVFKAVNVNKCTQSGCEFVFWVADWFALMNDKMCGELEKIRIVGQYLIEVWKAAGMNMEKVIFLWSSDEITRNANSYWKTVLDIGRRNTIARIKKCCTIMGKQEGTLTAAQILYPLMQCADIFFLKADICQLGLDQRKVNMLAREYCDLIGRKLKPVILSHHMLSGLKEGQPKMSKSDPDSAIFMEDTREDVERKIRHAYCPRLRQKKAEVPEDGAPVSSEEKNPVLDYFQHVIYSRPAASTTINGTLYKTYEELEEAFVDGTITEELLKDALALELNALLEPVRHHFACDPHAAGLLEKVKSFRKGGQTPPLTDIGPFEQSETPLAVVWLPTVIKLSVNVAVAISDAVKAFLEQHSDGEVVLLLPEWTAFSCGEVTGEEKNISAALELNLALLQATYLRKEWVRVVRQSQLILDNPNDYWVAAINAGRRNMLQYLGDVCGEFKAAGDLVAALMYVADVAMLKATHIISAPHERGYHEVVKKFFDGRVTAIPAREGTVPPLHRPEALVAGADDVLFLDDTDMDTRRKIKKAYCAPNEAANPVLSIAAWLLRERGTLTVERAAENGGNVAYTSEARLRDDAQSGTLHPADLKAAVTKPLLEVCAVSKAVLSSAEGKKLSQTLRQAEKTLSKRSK

[10] = molecular target: T5, Tyrosyl-tRNA synthetase, putative (Trypanosoma cruzi (strain CL Brener)); assay: Trypanosoma cruzi tyrosyl tRNA synthetase (TcYRS) SOP; format: functional; details: 30 µM
[11] = molecular target: Chromo domain-containing protein 1 (Saccharomyces cerevisiae (strain ATCC 204508 / S288c) (Baker's yeast)) (UniProt P32657); assay: ScCHD-1 Enzyme Inhibition Assay; format: functional; details: 30 µM; further: in the data most compounds retested in dose-response had high values
Chain of Chromo domain-containing protein 1 (Saccharomyces cerevisiae (strain ATCC 204508 / S288c) (Baker's yeast)) (P32657 whole entry, the tested form may be a part): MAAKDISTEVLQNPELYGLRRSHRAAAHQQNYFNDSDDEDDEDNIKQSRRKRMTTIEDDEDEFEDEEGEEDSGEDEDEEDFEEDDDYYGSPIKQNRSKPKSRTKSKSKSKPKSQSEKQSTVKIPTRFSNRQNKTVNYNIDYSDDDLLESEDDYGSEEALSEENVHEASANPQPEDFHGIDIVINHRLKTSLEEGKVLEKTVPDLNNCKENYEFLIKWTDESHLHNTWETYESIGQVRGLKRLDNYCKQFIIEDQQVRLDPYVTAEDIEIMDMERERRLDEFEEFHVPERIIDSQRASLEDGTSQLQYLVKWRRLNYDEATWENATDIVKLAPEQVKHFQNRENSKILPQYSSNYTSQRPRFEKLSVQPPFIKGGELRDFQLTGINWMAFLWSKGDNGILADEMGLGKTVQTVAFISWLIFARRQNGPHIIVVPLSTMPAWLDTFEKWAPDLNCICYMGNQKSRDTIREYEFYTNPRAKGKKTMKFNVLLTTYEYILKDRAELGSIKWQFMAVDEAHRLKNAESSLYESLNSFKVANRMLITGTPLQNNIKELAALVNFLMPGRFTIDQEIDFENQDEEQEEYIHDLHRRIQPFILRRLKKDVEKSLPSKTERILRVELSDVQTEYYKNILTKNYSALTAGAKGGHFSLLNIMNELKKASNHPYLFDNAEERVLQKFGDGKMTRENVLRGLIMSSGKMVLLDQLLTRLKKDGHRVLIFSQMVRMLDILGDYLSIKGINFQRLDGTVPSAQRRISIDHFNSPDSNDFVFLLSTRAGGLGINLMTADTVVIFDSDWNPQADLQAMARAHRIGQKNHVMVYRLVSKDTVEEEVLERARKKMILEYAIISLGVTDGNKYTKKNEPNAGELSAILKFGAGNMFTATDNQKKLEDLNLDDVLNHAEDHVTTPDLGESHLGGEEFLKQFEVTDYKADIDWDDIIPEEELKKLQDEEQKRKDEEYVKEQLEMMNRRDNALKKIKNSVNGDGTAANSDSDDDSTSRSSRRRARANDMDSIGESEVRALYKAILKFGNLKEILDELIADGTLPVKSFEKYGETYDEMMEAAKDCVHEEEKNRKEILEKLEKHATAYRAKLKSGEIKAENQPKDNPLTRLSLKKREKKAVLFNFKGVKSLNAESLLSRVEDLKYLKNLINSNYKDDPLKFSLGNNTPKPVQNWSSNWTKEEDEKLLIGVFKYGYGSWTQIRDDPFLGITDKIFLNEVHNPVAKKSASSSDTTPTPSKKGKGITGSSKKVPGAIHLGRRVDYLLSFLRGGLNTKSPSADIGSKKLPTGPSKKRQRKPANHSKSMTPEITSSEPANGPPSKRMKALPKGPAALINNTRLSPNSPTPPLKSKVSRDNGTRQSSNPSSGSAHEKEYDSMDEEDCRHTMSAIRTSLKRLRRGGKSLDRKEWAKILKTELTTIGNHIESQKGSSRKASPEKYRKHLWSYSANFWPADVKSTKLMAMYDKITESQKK

Chain of Protein translocase subunit SecA (Escherichia coli (strain K12)) (P10408 whole entry): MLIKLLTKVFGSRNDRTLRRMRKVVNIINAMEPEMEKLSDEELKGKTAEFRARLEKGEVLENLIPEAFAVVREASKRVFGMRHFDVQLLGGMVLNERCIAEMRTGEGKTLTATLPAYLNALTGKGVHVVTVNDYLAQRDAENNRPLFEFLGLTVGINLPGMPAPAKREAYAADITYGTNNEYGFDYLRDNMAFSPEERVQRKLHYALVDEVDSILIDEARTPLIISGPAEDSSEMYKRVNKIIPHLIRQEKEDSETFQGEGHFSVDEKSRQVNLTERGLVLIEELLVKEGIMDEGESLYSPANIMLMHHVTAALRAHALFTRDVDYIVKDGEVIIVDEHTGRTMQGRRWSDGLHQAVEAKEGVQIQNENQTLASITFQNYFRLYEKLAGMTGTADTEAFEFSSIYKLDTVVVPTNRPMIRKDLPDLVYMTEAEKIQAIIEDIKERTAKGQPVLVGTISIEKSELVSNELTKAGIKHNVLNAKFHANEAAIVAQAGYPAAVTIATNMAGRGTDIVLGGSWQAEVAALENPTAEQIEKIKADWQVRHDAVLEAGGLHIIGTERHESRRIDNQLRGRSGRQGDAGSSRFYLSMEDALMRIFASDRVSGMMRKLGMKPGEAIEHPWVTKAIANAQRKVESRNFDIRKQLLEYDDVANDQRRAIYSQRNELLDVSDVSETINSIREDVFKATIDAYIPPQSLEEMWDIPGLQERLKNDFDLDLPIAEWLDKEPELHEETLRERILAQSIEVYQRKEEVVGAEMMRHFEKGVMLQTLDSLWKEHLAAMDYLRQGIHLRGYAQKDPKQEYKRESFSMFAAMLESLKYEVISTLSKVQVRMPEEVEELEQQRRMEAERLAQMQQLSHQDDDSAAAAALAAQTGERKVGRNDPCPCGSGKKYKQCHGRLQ
Chain of Sialic acid-binding Ig-like lectin 9 (Homo sapiens) (Q9Y336 whole entry): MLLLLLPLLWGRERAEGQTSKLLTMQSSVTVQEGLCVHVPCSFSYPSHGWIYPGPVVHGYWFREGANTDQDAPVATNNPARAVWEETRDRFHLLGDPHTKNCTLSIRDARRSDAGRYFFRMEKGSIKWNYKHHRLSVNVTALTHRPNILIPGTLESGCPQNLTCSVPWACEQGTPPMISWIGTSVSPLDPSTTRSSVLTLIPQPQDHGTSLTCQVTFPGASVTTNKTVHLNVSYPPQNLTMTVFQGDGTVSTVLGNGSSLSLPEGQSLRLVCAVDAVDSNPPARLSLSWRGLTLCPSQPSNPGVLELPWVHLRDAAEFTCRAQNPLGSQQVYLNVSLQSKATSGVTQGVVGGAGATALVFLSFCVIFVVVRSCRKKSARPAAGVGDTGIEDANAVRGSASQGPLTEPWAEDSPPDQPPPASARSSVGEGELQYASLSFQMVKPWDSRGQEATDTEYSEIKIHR

SMILES | Percent Effect [1] [%] | Percent Effect [2] [%] | Percent Effect [3] [%] | Percent Effect [4] [%] | Percent Effect [5] [%] | Percent Effect (Trypanosoma cruzi) [%] | Percent Effect [6] [%] | Percent Effect [7] [%] | Percent Effect (Homo sapiens) [%] | Percent Effect [8] [%] | Percent Effect [9] [%] | Percent Effect [10] [%] | Percent Effect [11] [%]
CCc1nnc(C(C)N2CCCN(C(=O)Oc3ccccc3)CC2)o1 (configuration not stated) | -1.28 | 15.8 | -3.35 | 0.0863 | -6.34 | -6.72 | -3.55 | 12.6 | 3.97 | -15.6 | 2.13 | 5.2 | -5.08
NCC1(c2cccc(Br)c2)CCOCC1 | -5.22 | 2.7 | 5.62 | -4.06 | -6.14 | -2.93 | -22.5 | 8.2 | 2.44 | -23.5 | 8.91 | -6.1 | -2.29
Cc1nc(CN2C[C@@H]3OCCN(c4ncc(F)cn4)[C@@H]3C2)cs1 | 0.0245 | 5.33 | -1.08 | 7.05 | 2.47 | -1.74 | -58.6 | 11.3 | -21.1 | 2.24 | 4.17 | 15 | -7
COc1cc(CNCC(O)c2ccc(C)cc2)cc2c1OCCO2 (configuration not stated) | -5.58 | 24.3 | -2.36 | 11 | 14.6 | 2.32 | -3.88 | 16.3 | 8.18 | -34.2 | 6.93 | 18.3 | -6.66
c1ccc(CN2C[C@@H]3OCCN(CC4CCCO4)[C@@H]3C2)nc1 (some centres not stated) | -4.3 | 10.8 | -0.749 | -3.75 | 1.76 | 4.01 | 15 | 15.5 | 22.6 | 4.43 | 7.57 | 15.4 | -4.89
Cc1noc(C)c1CN1CC[C@H]2C[C@@H](c3nccs3)O[C@@H]2C1 | -4.73 | 5.41 | 3.41 | 3.53 | 1.06 | 0.88 | 0.319 | 18.1 | 4.79 | 11.3 | 1.08 | 7.69 | -0.345
O=C(NCC1CC1)[C@H]1C[C@@H]2[C@@H](C1)OCCN2Cc1cccnc1 | -2.08 | -5.33 | -0.291 | 6.97 | 0.812 | -1.93 | -52.5 | -2.73 | 9.72 | -7.08 | -1.04 | -5 | 4.12
Cc1nc(N(C)C)nc2c1COCC21CCN(CC2CC2)C1 (configuration not stated) | -3.83 | -8.11 | 3.96 | -0.232 | 1.53 | -5.86 | 1.25 | 7.18 | 4.17 | -14.2 | 6.93 | 6.1 | -5.03
c1cc(COC[C@@H]2CCC[C@@]23CNCCO3)ccn1 | -6.97 | 8.11 | 4.08 | 91.3 | -11.6 | -6.94 | -3.5 | 10.7 | 2.47 | -12.9 | -3.24 | 0 | -2.52
